Measured values reported in the supplement of paper PMC6135742.
Structures can show the parent of a compound that is named as a salt. ± gives the standard deviation of the averaged measurements. In all, about 2,600 compounds were measured (“MBP+ mature oligodendrocyte number relative to DMSO vehicle control”: median about -0.34, highest 2% from about 13 on). For the sample, the highest values were picked, then their nearest neighbours and some compounds at random.

tested on: jimpy (Plp1 jimpy) mouse iPSC-derived oligodendrocyte progenitor cells; test: MBP+ mature oligodendrocyte number relative to DMSO vehicle control (SDs above negative control mean); higher = more surviving jimpy oligodendrocytes (rescue); conditions: 10 µM; 3 days
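Note: 10 µM single dose with 3-day oligodendrocyte differentiation.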

SMILES | MBP+ mature oligodendrocyte number
COc1ccccc1CN[C@H]1CCCN[C@H]1c1ccccc1 | -0.711
CSc1c(C)c(SC)n2ccncc12 [Oltipraz metabolite M2] | -2.35
CC(C)NC[C@H](O)COc1ccc(CCOCC2CC2)cc1 [Levobetaxolol HCl] | 9.7
CN(C)C(=O)Nc1cccc(-c2ccc(N(C)C)cc2)c1 [Atglistatin] | 6.21
COc1cc2c[n+](C)c3c4cc5c(cc4ccc3c2cc1OC)OCO5 [Nitidine chloride] | < -4.47
N#CC1(c2ccc(NC(=O)c3cccnc3NCc3ccncc3)cc2)CCCC1 [Apatinib] | 2.86
COc1ccc(CNCc2cccc3ccccc23)cc1 | -1.56
CN(C/C=C/C#CC(C)(C)C)Cc1cccc2ccccc12 [Terbinafine] | 1.87
CN(C/C=C/C#CC(C)(C)C)Cc1cccc2ccccc12 [Terbinafine HCl] | 4.54
CN(Cc1ccc(C(C)(C)C)cc1)Cc1cccc2ccccc12 [Butenafine HCl] | 21.1
CCC(=O)O[C@]1(C(=O)CCl)[C@@H](C)C[C@H]2[C@@H]3CCC4=CC(=O)C=C[C@]4(C)[C@@]3(F)[C@@H](O)C[C@@]21C [Clobetasol propionate] | 12.8
C[C@H]1C[C@H]2[C@@H]3CCC4=CC(=O)C=C[C@]4(C)[C@@]3(F)[C@@H](O)C[C@]2(C)[C@@]1(O)C(=O)CO [Betamethasone] | 6.53 ± 6.4
CCC(=O)OCC(=O)[C@@]1(OC(=O)CC)[C@@H](C)C[C@H]2[C@@H]3CCC4=CC(=O)C=C[C@]4(C)[C@@]3(Cl)[C@@H](O)C[C@@]21C [Beclomethasone dipropionate] | 7.8
CCC(=O)O[C@]1(C(=O)CCl)[C@@H](C)C[C@H]2[C@@H]3C[C@H](F)C4=CC(=O)C=C[C@]4(C)[C@@]3(F)[C@@H](O)C[C@@]21C [Halobetasol Propionate] | 21.4
CCC(=O)O[C@]1(C(=O)SCF)[C@H](C)C[C@H]2[C@@H]3C[C@H](F)C4=CC(=O)C=C[C@]4(C)[C@@]3(F)[C@@H](O)C[C@@]21C [Fluticasone propionate] | 8.9
C[C@@H]1C[C@H]2[C@@H]3C[C@H](F)C4=CC(=O)C=C[C@]4(C)[C@@]3(F)[C@@H](O)C[C@]2(C)[C@@]1(O)C(=O)CO [Flumethasone] | 8.94
CO[C@H]1C(=O)[C@]2(C)[C@@H](OC)C[C@H]3OC[C@@]3(OC(C)=O)[C@H]2[C@H](OC(=O)c2ccccc2)[C@]2(O)C[C@H](OC(=O)[C@H](O)[C@@H](NC(=O)OC(C)(C)C)c3ccccc3)C(C)=C1C2(C)C [Cabazitaxel] | -3.71
C=CCN1CCc2c(cc(O)c(O)c2Br)[C@@H](c2ccccc2)C1 [R(+)-6-Bromo-APB hydrobromide] | -2.95
Cc1ccc(C(=O)NCCCCCC(=O)Nc2ccccc2N)cc1 | -5.76

SMILES | MBP+ mature oligodendrocyte number
NC(N)=NCc1cccc(I)c1 [m-Iodobenzylguanidine hemisulfate] | 16.6
CCN(CC)CCn1c(=O)c(Cc2ccc(OC)cc2)nc2ccccc21 [Caroverine hydrochloride] | -0.211
Cc1ccc(S(=O)(=O)OCC(=O)Nc2ccc(C(=O)O)c(O)c2)cc1 | 2.29
CC[n+]1c(/C=C/C=C2/N(C)c3ccccc3C2(C)C)sc2ccccc21 | < -4.47
Cc1cc(C(=O)NOCCO)c(Nc2ccc(I)cc2F)n(C)c1=O | -0.892
NCCNS(=O)(=O)c1cccc2c(Cl)cccc12 [A3 hydrochloride] | -2.82
Cn1c(N2CCCCS2(=O)=O)nc(C(=O)NCc2ccc(F)cc2)c(O)c1=O | < -6.7
Cc1nnc(C(=O)NC(C)(C)c2nc(C(=O)NCc3ccc(F)cc3)c(O)c(=O)n2C)o1 [Raltegravir (MK-0518)] | 55.9
O=C(Nc1cccc(C(F)(F)F)c1)Nc1cc(S(=O)(=O)NC2CC2)ccc1-c1ccsc1 | 18.2
O=C(O)c1ccccc1Nc1cccc(C(F)(F)F)c1 [Flufenamic acid] | 1.25
COc1cc(OC)cc(-c2cc3cnc(N)nc3nc2NC(=O)NC(C)(C)C)c1 | -2.43
CC[C@H](NC(=O)c1c(C)c(-c2ccccc2)nc2ccccc12)c1ccccc1 | -1.61
O=C1NC(=O)/C(=C\c2ccc3nccnc3c2)S1 | -0.833
Clc1ccccc1C(c1ccccc1)(c1ccccc1)n1ccnc1 [Clotrimazole] | 15.7 ± 1.2
FC(F)(F)c1ccccc1-n1ccnc1 [1-[2-(Trifluoromethyl)phenyl]imidazole] | -0.176
O=C(NCCO)c1cccc(-c2cc(Nc3ccc(OC(F)(F)F)cc3)ncn2)c1 | -0.394
CC(=O)[C@H]1CC[C@H]2[C@@H]3CC=C4C[C@@H](OS(=O)(=O)O)CC[C@]4(C)[C@H]3CC[C@]12C [Pregnenolone sulfate sodium] | 0.467
O=C1NC(=O)C(=Cc2ccc(-c3ccc(F)cc3)o2)S1 (stereo in doubt) | 0.66
Clc1ccc(C(c2ccc(Cl)cc2)[n+]2ccn(CC(OCc3ccc(Cl)cc3Cl)c3ccc(Cl)cc3Cl)c2)cc1 (configuration not stated) [Calmidazolium chloride] | < -3.34

SMILES | MBP+ mature oligodendrocyte number
CC(C)OC(=O)C(C(=O)OC(C)C)=C1SC=CS1 [Malotilate] | 19
CCN(C(=O)c1c(O)c2c(Cl)cccc2n(C)c1=O)c1ccccc1 [Laquinimod] | 1.45
O=C(O)[C@H](CC(=O)N1C[C@H]2CCCC[C@H]2C1)Cc1ccccc1 [Mitiglinide calcium] | -1.54
COc1ccccc1N1CCN(CCN(C(=O)c2ccc(F)cc2)c2ccccn2)CC1 [p-MPPF dihydrochloride] | 6.54
CNCc1ccc(C)c(NC(=O)c2ccc(Nc3nc(-c4ccccc4)c4ccccc4n3)cc2)c1 | < -6.35
Cc1ccc(C(=O)Nc2ccc(S(=O)(=O)O)c3cc(S(=O)(=O)O)cc(S(=O)(=O)O)c23)cc1NC(=O)c1cccc(NC(=O)Nc2cccc(C(=O)Nc3cc(C(=O)Nc4ccc(S(=O)(=O)O)c5cc(S(=O)(=O)O)cc(S(=O)(=O)O)c45)ccc3C)c2)c1 [Suramin sodium salt] | -1.35
Cc1ccc(NC(=O)c2cccc(N(C)C)c2)cc1NC(=O)c1ccc(O)cc1 | 14.6
C[C@]12CC[C@@H]3c4ccc(O)cc4CC[C@H]3[C@@H]1CC[C@@H]2O [Estradiol] | 5.47
C[C@]12CC[C@@H]3c4ccc(O)cc4CC[C@H]3[C@@H]1CCC2=O [Estrone] | 21.6 ± 26
C[C@]12CC[C@@H]3c4ccc(O)cc4CC[C@H]3[C@@H]1CC[C@@H]2O [beta-Estradiol] | 3.17
C[C@]12CC[C@@H]3c4ccc(O)cc4CC[C@H]3[C@@H]1C[C@@H](O)[C@@H]2O [Estriol] | -0.78
Nc1nc2ccc(Cl)cc2n2c(-c3ccccc3)nnc12 | 0.304
Oc1c2ccccc2c2c3c(cccc13)N=N2 | -2.59 ± 1.1
CCCCCCCCCCCCCCCC(=O)OC[C@H](O)[C@H]1OC(=O)C(O)=C1O [L-Ascorbyl 6-palmitate] | -1.84
N[C@@H](Cc1cc(I)c(Oc2cc(I)c(O)c(I)c2)c(I)c1)C(=O)O [L-Thyroxine] | -1.06
N#Cc1ccc(C(c2ccc(C#N)cc2)n2cncn2)cc1 [Letrozole] | 3.69
c1ccc(-c2ccc(C(c3ccccc3)n3ccnc3)cc2)cc1 (configuration not stated) [Bifonazole] | 52.3
CC(N)(Cc1ccc(O)cc1)C(=O)O (racemic) [DL-alpha-Methyl-p-tyrosine] | 1.37
O=C(/C=C/c1ccc(O)cc1)CC(=O)/C=C/c1ccc(O)cc1 [Bisdemethoxycurcumin] | 0.659
